In PubChem BioAssay:
Inconclusive results are not listed. The source holds several records for some structures; these can differ, active in one and inactive in another. The source made the active and inactive calls. Unless noted, the rule behind the calls is not given here.

Experiments:
[1] = system: Aerobactin synthetase IucA (Klebsiella pneumoniae); assay: IucA aerobactin synthetase inhibitors, biochemical, Tocris library, absorbance (AID 1345561); settings: purified IucA enzyme assay, absorbance (OD) read-out; stronger effect = lower value;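 tested at 8 µM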;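 note: 100% = enzyme without compound and 0% = no enzyme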
[2] = sensitizers of A549 cells to miR-34 induction, primary screen, imaging, A549 dox-inducible miR-34, nuclei and caspase counts (AID 1347080;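 active = compounds whose cell count with miR-34 switched on is under 0.7 times the count with it off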); settings: A549 miR-34 inducible, Hoechst nuclei count, 48 h
[3] = viability rescue of complex I mutant cybrids, primary screen, cell-based, galactose medium, ATP luminescence (AID 1645843;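 active = z-score of at least 1.8 in each of two replicates, scored against plate mean and spread of sample wells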;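 note: positive z means more ATP and so rescue of galactose-driven cybrid death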); settings: complex I mutant cybrid cells, 72 h, stronger effect = higher value
[4] = LFS_MB_P medulloblastoma growth inhibition, cell-based, chromothripsis tumors, cisplatin or BGB combos (AID 1671449; in the data active = inhibition above about 80%;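 note: cells exposed for 96 hours; 0% = vehicle DMSO and 100% = killing by high DMSO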); settings: LFS_MB_P medulloblastoma cells
[5] = HDN33 neuroblastoma growth inhibition, cell-based, chromothripsis tumors, cisplatin or BGB combos (AID 1671450; in the data active = inhibition above about 80%;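 note: cells exposed to compound for four days; 0% = vehicle DMSO and 100% = cell killing by high DMSO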); settings: HDN33 neuroblastoma cells, stronger effect = higher value
[6] = ICB984 medulloblastoma cell growth inhibition, synergistic combos for chromothripsis tumors, cisplatin or BGB combos (AID 1671451); settings: ICB984 medulloblastoma cells, drug combinations, stronger effect = higher value;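 note: cells exposed for 96 hours before readout; 0% = vehicle DMSO and 100% = killing by high DMSO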
[7] = HTB85 osteosarcoma cell growth inhibition, synergistic combos for chromothripsis tumors, BGB or cisplatin IC20 combos (AID 1671453; in the data active = inhibition above about 80%;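 note: cells exposed for 96 hours before readout; 0% = vehicle DMSO and 100% = high DMSO killing control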); settings: HTB85 osteosarcoma cells, drug combinations, stronger effect = higher value
[8] = liver-stage malaria parasite growth inhibition, primary screen, cell-based, HepG2, luciferase luminescence, HepG2 viability (AID 624349; in the data active = parasite load remaining mostly below about 12%, no sharp cut-off; inactive = mostly above about 10%;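 note: 100% = mean of DMSO negative control wells on the same plate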); settings: P. berghei liver stage in HepG2, luciferase luminescence, concentration not given here; parasite load remaining: stronger effect = lower value; viability: measured here: HepG2 viability without parasites
[9] = growth inhibition of DIPG glioma cells, dose response, cell-based, SU-DIPG-XVII, MIPE5.0, CellTiter-Glo, qHTS (AID 1347060; cut-off not given, nearly all actives have AC50 up to about 26 µM;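 for AC50: cells exposed to compound for 48 hours before viability readout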); settings: SU-DIPG-XVII viability, CellTiter-Glo ATP luminescence
[10] = growth inhibition of DIPG glioma cells, dose response, cell-based, SU-DIPG-XIII, MIPE5.0, CellTiter-Glo, qHTS (AID 1347064; cut-off not given, nearly all actives have AC50 up to about 23 µM); settings: SU-DIPG-XIII viability, CellTiter-Glo ATP luminescence
[11] = viability loss in pontine glioma line – cell-based, SU-DIPG-XXV, MIPE5.0, CellTiter-Glo, qHTS, dose response (AID 1347065; cut-off not given, nearly all actives have AC50 up to about 26 µM;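 note: cells exposed to compound for 48 hours before ATP readout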); settings: CellTiter-Glo ATP luminescence
[12] = SU-DIPG-XXV glioma cell viability, MIPE5.0 library, qHTS (AID 1347068; cut-off not given, nearly all actives have IC50 up to about 30 µM)
[13] = stronger effect = lower value, cell number ratio, induced over uninduced
[14] = measured here: relative caspase fold change +Dox/-Dox
[15] = measured here: total cells with miR-34 induction, stronger effect = lower value
[16] = measured here: total cells without miR-34 induction

## COc1ccc(CC(=O)NC(/N=C(\NC#N)Nc2cccc3ncccc23)C(C)(C)C)cc1OC (stereo unspecified)
[1]
  remaining activity: 122% (inactive)
[2]; [13]
  fold change: 0.95 (inactive)
[2]; [14]
  fold change: 1.31
[2]; [15]
  cell count: 9530
[2]; [16]
  cell count: 10000
[3]
  z-score: 0.08 (inactive)

## COc1cc(C=O)c([N+](=O)[O-])cc1OC
[1]
  remaining activity: 102% (inactive)
[2]; [13]
  fold change: 0.928 (inactive)
[2]; [14]
  fold change: 1.17
[2]; [15]
  cell count: 8790
[2]; [16]
  cell count: 9460
[3]
  z-score: -0.05 (inactive)
[4]; at 0.5 µM, stronger effect = higher value
  inhibition: -16.6% (inactive)
[4]; measured here: combination with BGB IC20, at 0.005 µM
  inhibition: 9.48%
[4]; measured here: combination with BGB IC40, at 0.005 µM
  inhibition: -5.33%
[4]; measured here: combination with BGB IC40, at 0.05 µM
  inhibition: 7.41%
[4]; measured here: combination with cisplatin, at 0.5 µM, stronger effect = higher value
  inhibition: -18.5%
[4]; measured here: combination with cisplatin, at 5 µM, stronger effect = higher value
  inhibition: 3.4%
[5]; BGB combo, at 5 µM
  inhibition: -38.7%
[5]; at 0.5 µM
  inhibition: -19.7% (inactive)
[5]; cisplatin combo, at 5 µM
  inhibition: -6.74%
[5]; measured here: with BGB IC20 combination, at 0.5 µM
  inhibition: -8.97%
[5]; measured here: with cisplatin IC20 combination, at 0.5 µM
  inhibition: -29.9%
[5]; single agent, at 5 µM
  inhibition: 0.626%
[6]; BGB IC20 combo, at 0.005 µM
  inhibition: -9.07%
[6]; BGB IC40 combo, at 0.005 µM
  inhibition: -48.2%
[6]; BGB IC40 combo, at 0.05 µM
  inhibition: -39.8%
[6]; at 0.5 µM
  inhibition: -35.2% (inactive)
[6]; cisplatin combo, at 0.05 µM
  inhibition: -45.3%
[6]; cisplatin combo, at 0.5 µM
  inhibition: -48.6%
[6]; cisplatin combo, at 5 µM
  inhibition: -19.2%
[6]; measured here: 5 uM single agent, at 5 µM
  inhibition: -4.36%
[7]; at 0.5 µM
  inhibition: -19.8% (inactive)
[7]; measured here: with BGB IC20, at 0.5 µM
  inhibition: -22.3%
[7]; measured here: with BGB IC20, at 5 µM
  inhibition: -12.5%
[7]; measured here: with cisplatin IC20, at 0.5 µM
  inhibition: -24.3%
[7]; measured here: with cisplatin IC20, at 5 µM
  inhibition: -32.4%
[7]; single agent, at 5 µM
  inhibition: -9.78%

## COc1cc(C[C@H]2C(=O)OC[C@@H]2Cc2ccc(OC)c(OC)c2)ccc1O
[1]
  remaining activity: 104% (inactive)
[2]; [13]
  fold change: 0.937 (inactive)
[2]; [14]
  fold change: 0.733
[2]; [15]
  cell count: 4240
[2]; [16]
  cell count: 4530
[3]
  z-score: -0.76 (inactive)

## O=S(=O)(c1cccc2cnccc12)N1CCNCC1
[1]
  remaining activity: 125% (inactive)
[2]; [13]
  fold change: 1.05 (inactive)
[2]; [14]
  fold change: 0.794
[2]; [15]
  cell count: 9210
[2]; [16]
  cell count: 8760
[3]
  z-score: -0.56 (inactive)

## O=c1cc(N2CCOCC2)nc2c3ccccc3ccn12
[8]
  parasite load remaining: 31.9% (inactive)
  viability: 94.8%
[1]
  remaining activity: 126% (inactive)
[2]; [13]
  fold change: 0.935 (inactive)
[2]; [14]
  fold change: 1.52
[2]; [15]
  cell count: 8560
[2]; [16]
  cell count: 9160
[3]
  z-score: 1.56 (inactive)

## CC(C)[C@H](CO)Nc1nc(Nc2cc(N)cc(Cl)c2)c2ncn(C(C)C)c2n1
[8]
  parasite load remaining: 38.5% (inactive)
  viability: 101%
[1]
  remaining activity: 103% (inactive)
[2]; [13]
  fold change: 1.06 (inactive)
[2]; [14]
  fold change: 1.14
[2]; [15]
  cell count: 1230
[2]; [16]
  cell count: 1160
[3]
  z-score: -0.555 (inactive)

## N#C/C(=C\c1ccc(O)c(O)c1)C(=O)NCCCc1ccccc1
[1]
  remaining activity: 98.4% (inactive)
[2]; [13]
  fold change: 0.871 (inactive)
[2]; [14]
  fold change: 1.07
[2]; [15]
  cell count: 7250
[2]; [16]
  cell count: 8330
[3]
  z-score: -0.64 (inactive)

## O=C(OCCN1CCCCC1)c1c[nH]c2ccccc12
[1]
  remaining activity: 82.2% (inactive)
[2]; [13]
  fold change: 0.911 (inactive)
[2]; [14]
  fold change: 0.811
[2]; [15]
  cell count: 9250
[2]; [16]
  cell count: 10200
[3]
  z-score: 0.69 (inactive)

## Cn1cccc1/C=C1\C(=O)NC(=O)c2ccccc21
[1]
  remaining activity: 129% (inactive)
[2]; [13]
  fold change: 0.918 (inactive)
[2]; [14]
  fold change: 1.16
[2]; [15]
  cell count: 8530
[2]; [16]
  cell count: 9300
[3]
  z-score: -0.415 (inactive)

## Nc1[nH]nc2nc3ccccc3nc12
[8]
  parasite load remaining: 38.7% (inactive)
  viability: 97.8%
[1]
  remaining activity: 110% (inactive)
[2]; [13]
  fold change: 0.889 (inactive)
[2]; [14]
  fold change: 0.743
[2]; [15]
  cell count: 7860
[2]; [16]
  cell count: 8840
[3]
  z-score: -0.17 (inactive)

## C#CCN1C(C)=C(C(=O)OC)C(c2cccc([N+](=O)[O-])c2)C(C(=O)OCC)=C1C (stereo unspecified)
[1]
  remaining activity: 122% (inactive)
[2]; [13]
  fold change: 0.951 (inactive)
[2]; [14]
  fold change: 0.816
[2]; [15]
  cell count: 7120
[2]; [16]
  cell count: 7490
[3]
  z-score: -0.3 (inactive)

## COC(=O)c1c(-c2cc(OC)c(OC)c(OC)c2)c2ccnc(OCc3ncccn3)c2c(=O)n1Cc1ccnc(C)c1
[1]
  remaining activity: 117% (inactive)
[2]; [13]
  fold change: 0.972 (inactive)
[2]; [14]
  fold change: 0.845
[2]; [15]
  cell count: 8000
[2]; [16]
  cell count: 8240
[3]
  z-score: -0.06 (inactive)

## COc1[nH]c2ccc(F)cc2c1C(=O)OCC1CCN(CCNS(C)(=O)=O)CC1
[1]
  remaining activity: 110% (inactive)
[2]; [13]
  fold change: 0.927 (inactive)
[2]; [14]
  fold change: 0.654
[2]; [15]
  cell count: 8220
[2]; [16]
  cell count: 8880
[3]
  z-score: -0.185 (inactive)

## Cc1c(CC(C)(C)C(=O)O)n(Cc2ccc(Cl)cc2)c2ccc(F)cc12
[1]
  remaining activity: 112% (inactive)
[2]; [13]
  fold change: 0.952 (inactive)
[2]; [14]
  fold change: 0.72
[2]; [15]
  cell count: 8220
[2]; [16]
  cell count: 8630
[3]
  z-score: 0.1 (inactive)

## COc1cc2c(cc1C(F)(F)F)N(C(=O)Nc1cc(F)cc(-c3cccnc3)c1)CC2
[1]
  remaining activity: 97.1% (inactive)
[2]; [13]
  fold change: 0.848 (inactive)
[2]; [14]
  fold change: 0.948
[2]; [15]
  cell count: 5790
[2]; [16]
  cell count: 6820
[3]
  z-score: -0.61 (inactive)

## CCN(CC)CCCCN1c2ccccc2Oc2ccc(Cl)cc21
[8]
  parasite load remaining: 45.6% (inactive)
  viability: 112%
[1]
  remaining activity: 88.2% (inactive)
[2]; [13]
  fold change: 1.24 (inactive)
[2]; [14]
  fold change: 0.706
[2]; [15]
  cell count: 276
[2]; [16]
  cell count: 224
[3]
  z-score: -0.7 (inactive)

## Oc1ccc(-c2nc3cc(O)cc(Br)c3o2)cc1
[1]
  remaining activity: 98.9% (inactive)
[2]; [13]
  fold change: 0.904 (inactive)
[2]; [14]
  fold change: 1.67
[2]; [15]
  cell count: 8500
[2]; [16]
  cell count: 9400
[3]
  z-score: 0.775 (inactive)

## Cc1cc(C)c(CNC(=O)c2cc(-c3ccc(N4CCN(C)CC4)nc3)cc3c2c(C)cn3C(C)C)c(=O)[nH]1
[9]
  AC50: 20.9 µM (active)
  outcome: inactive
[10]
  outcome: inactive
[11]
  AC50: 26.3 µM (active)
[12]
  outcome: inactive
